Laboratory results taken from the supplement of paper PMC12067093, “Discovery and optimisation of a covalent ligand for TRIM25 and its application to targeted protein ubiquitination” (Chemical Science, 2025).
The full data set covers some 21,000 targets. This sample favours those with the largest changes.

Compound: Cc1cc(ccc1-c1ccccc1)C(=O)N1CCCN(CC1)C(=O)CCl [compound 10]
Assay: probe-labelled cysteine peptide fold change vs DMSO (competition) (log2 fold change); higher = less target engagement (more negative = stronger competition)
Conditions: THP-1, incubation time: 4 h
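Also: competitive profiling in live THP-1 cells: cysteine peptides tagged with an iodoacetamide desthiobiotin (IA-DTB) probe, intensity after compound treatment relative to DMSO-treated cells.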

UniProt P52888, sequence (P52888 whole entry, looked up): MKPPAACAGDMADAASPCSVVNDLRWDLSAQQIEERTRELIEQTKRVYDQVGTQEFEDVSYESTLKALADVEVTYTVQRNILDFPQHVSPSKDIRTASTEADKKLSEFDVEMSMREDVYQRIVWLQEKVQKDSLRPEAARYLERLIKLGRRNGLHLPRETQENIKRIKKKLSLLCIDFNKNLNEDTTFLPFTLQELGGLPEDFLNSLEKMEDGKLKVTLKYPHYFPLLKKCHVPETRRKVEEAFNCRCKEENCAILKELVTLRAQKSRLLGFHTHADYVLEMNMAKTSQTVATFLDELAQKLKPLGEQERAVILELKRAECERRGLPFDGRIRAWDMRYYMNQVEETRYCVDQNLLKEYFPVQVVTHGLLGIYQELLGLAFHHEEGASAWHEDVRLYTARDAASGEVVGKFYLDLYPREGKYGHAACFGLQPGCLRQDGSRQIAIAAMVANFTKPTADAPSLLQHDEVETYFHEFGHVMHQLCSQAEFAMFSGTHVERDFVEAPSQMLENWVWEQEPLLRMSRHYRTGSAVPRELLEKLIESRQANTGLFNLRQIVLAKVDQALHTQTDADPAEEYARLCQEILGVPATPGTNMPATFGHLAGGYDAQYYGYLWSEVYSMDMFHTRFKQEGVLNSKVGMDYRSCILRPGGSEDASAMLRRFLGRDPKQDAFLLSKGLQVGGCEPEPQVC
UniProt Q12800, sequence (Q12800 whole entry, looked up): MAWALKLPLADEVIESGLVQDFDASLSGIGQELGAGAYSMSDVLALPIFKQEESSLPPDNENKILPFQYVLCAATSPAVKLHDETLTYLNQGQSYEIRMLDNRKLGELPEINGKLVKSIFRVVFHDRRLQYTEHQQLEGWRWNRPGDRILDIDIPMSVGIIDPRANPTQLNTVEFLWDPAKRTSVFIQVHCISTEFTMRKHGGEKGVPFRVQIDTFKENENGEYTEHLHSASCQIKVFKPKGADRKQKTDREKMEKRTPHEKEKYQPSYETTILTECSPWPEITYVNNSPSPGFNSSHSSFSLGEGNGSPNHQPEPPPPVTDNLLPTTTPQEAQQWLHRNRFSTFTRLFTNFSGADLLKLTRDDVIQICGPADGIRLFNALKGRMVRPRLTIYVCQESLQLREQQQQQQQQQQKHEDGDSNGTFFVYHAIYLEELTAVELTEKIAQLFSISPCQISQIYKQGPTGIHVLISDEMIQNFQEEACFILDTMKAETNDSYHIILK
UniProt Q68CZ2, sequence (Q68CZ2 whole entry, looked up): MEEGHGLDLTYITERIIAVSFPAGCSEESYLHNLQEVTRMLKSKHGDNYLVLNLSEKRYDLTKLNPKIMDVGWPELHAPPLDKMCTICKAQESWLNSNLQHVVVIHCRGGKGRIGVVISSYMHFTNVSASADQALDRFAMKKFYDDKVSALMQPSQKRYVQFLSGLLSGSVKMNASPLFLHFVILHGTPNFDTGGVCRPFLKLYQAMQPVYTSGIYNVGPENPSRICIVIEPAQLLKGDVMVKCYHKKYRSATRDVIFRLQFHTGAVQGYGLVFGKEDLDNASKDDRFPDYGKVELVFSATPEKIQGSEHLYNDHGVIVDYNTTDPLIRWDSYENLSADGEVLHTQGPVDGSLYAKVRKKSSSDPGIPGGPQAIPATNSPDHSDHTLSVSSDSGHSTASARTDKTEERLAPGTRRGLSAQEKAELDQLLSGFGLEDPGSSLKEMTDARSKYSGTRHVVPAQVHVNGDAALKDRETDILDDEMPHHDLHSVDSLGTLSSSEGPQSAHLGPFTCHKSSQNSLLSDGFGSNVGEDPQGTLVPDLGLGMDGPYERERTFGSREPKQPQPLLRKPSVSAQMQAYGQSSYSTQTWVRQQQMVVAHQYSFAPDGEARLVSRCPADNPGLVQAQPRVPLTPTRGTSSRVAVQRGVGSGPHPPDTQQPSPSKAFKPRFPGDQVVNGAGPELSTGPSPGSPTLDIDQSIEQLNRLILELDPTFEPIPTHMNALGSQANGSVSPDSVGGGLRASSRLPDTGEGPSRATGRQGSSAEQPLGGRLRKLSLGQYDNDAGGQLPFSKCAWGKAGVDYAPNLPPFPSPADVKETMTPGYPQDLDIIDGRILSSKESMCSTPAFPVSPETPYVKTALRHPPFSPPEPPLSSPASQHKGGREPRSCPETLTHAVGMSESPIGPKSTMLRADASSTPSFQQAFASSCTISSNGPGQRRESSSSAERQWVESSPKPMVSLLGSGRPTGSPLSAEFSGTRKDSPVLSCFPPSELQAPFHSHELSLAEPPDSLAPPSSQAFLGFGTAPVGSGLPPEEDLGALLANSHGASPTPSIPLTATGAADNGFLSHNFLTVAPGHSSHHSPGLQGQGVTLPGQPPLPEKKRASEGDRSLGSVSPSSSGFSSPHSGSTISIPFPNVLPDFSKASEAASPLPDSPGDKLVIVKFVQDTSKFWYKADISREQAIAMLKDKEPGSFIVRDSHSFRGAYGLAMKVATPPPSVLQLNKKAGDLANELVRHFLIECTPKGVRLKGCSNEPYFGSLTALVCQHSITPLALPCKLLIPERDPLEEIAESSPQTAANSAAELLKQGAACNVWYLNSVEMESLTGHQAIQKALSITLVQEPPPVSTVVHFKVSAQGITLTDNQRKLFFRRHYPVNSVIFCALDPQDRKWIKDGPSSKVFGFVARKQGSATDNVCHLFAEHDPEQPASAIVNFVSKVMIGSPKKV
UniProt Q8NE00, sequence (Q8NE00 whole entry): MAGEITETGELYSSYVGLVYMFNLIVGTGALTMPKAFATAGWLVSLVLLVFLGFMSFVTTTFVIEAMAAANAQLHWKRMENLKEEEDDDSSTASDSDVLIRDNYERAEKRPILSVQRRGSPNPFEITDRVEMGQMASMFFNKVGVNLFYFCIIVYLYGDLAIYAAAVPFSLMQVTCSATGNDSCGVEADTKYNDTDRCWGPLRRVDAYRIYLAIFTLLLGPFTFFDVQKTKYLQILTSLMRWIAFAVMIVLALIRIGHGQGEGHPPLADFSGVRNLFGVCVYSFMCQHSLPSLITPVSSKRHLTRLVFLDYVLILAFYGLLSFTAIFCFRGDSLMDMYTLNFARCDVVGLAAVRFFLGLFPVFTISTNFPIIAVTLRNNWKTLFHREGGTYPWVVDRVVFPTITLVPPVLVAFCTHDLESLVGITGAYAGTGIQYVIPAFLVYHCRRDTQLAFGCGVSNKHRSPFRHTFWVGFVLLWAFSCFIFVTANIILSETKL
UniProt P21580, sequence (P21580 whole entry): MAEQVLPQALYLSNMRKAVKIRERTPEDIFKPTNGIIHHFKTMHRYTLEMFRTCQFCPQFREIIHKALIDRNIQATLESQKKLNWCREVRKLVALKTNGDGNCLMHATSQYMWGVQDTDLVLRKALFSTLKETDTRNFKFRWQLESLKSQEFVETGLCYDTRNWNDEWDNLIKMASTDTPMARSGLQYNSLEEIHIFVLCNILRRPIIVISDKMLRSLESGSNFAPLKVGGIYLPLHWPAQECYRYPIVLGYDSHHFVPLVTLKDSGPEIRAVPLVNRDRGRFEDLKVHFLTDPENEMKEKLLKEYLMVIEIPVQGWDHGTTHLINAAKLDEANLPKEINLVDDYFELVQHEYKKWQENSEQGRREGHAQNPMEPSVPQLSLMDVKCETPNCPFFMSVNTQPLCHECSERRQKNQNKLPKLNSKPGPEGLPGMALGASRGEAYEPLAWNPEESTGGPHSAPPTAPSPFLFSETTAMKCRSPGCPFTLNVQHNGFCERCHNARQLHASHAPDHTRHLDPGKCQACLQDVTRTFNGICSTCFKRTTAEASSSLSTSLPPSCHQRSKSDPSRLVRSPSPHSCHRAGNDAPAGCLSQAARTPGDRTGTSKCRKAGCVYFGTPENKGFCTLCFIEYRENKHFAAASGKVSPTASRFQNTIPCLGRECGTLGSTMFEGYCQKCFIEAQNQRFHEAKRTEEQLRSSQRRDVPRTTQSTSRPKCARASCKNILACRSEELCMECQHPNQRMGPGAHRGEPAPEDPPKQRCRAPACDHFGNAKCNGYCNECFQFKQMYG
UniProt Q96N21, sequence (Q96N21 whole entry, looked up): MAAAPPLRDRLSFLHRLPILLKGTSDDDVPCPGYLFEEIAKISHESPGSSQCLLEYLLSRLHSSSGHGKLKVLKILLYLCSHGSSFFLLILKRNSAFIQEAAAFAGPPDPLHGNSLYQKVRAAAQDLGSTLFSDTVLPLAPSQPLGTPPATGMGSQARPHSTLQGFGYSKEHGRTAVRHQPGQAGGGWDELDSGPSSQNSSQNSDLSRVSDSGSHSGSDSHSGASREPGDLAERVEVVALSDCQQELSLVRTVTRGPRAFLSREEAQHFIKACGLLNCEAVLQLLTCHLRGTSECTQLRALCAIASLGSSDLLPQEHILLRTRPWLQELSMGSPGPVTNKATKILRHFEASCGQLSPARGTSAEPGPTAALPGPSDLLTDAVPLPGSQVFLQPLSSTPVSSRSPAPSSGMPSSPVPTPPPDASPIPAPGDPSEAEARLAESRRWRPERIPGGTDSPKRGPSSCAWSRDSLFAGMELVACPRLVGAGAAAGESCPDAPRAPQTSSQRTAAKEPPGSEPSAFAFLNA
UniProt Q96BS2, sequence (Q96BS2 whole entry): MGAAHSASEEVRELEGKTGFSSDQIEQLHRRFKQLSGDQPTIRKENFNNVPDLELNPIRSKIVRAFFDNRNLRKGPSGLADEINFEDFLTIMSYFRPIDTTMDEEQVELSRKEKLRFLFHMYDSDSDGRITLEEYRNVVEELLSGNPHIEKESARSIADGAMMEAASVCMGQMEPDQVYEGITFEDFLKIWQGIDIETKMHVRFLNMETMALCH
UniProt Q86Y82, sequence (Q86Y82 whole entry): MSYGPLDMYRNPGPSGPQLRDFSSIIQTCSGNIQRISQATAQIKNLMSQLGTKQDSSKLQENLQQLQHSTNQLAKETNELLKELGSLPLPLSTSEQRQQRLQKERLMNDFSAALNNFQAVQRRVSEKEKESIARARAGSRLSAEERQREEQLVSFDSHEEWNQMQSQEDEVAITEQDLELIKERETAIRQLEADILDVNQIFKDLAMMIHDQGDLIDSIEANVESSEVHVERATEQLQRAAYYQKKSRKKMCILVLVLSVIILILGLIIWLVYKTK

Target	probe-labelled cysteine peptide fold change (10 µM)	probe-labelled cysteine peptide fold change (50 µM)
SPATA2_Q9UM82_41_QRPGSDECLR (UniProt Q9UM82)	-0.46	-1.35
TDRD7_Q8NHU6_77_SGEITCYAMACTETAR (UniProt Q8NHU6)	-0.0811	-1.42
ST14_Q9Y5Y6_602+604_DCDCGLR (UniProt Q9Y5Y6)	-0.217	-1.07
TBL3_Q12788_526_GLWCVQFSPMDQVLATASADGTIK (UniProt Q12788)	0.119	0.0335
TARS2_Q9BW92_322_IGKEQELFFFHELSPGSCFFLPR (UniProt Q9BW92)	-0.0453	-0.425
SRP72_O76094_54_VVCLIQNGSFK (UniProt O76094)	0.0906	-0.275
TNFAIP2_Q03169_429_ANVIANINNCLSFR (UniProt Q03169)	-0.0434	0.184
TNPO3_Q9Y5L0_580_ITECLSELCSVQVMALKK (UniProt Q9Y5L0)	-0.00843	-0.267
SRPRB_Q9Y5M8_246_EFEFSQLPLKVEFLECSAK (UniProt Q9Y5M8)	-0.354	-1.1
SPCS2_Q15005_17+26_SGGSGGCSGAGGASNCGTGSGR (UniProt Q15005)	-0.494	-1.1
STIP1_P31948_471_CMMAQYNR (UniProt P31948)	0.271	-0.0499
SUGP2_Q8IX01_417_NCFFEIIKPFDK (UniProt Q8IX01)	-0.328	-1.49
SQOR_Q9Y6N5_201_CAGAPQK (UniProt Q9Y6N5)	-0.191	-0.122
SP100_P23497_266+270_EMPCPLPCDEESPEAELHNHGIQINSCSVR (UniProt P23497)	-0.396	-1.25
TESC_Q96BS2_213_FLNMETMALCH (UniProt Q96BS2)	-0.431	-1.46
TIGAR_Q9NQ88_114_EECPVFTPPGGETLDQVK (UniProt Q9NQ88)	-0.225	-1.35
TMEM192_Q8IY95_266_RLLALTSSDLGCQPSR (UniProt Q8IY95)	-0.0328	0.17
TBCCD1_Q9NVR7_337_CNESFIYLLSPLR (UniProt Q9NVR7)	0.178	0.422
SURF2_Q15527_29+38_CILTGHELPCR (UniProt Q15527)	0.0902	-0.0729
SON_P18583_92_CVSVQTDPTDEIPTKK (UniProt P18583)	-0.351	-1.24
SSH3_Q8TE77_434_QYECSLEQALR (UniProt Q8TE77)	-0.058	-0.0996

Target	probe-labelled cysteine peptide fold change (10 µM)	probe-labelled cysteine peptide fold change (50 µM)
TCF20_Q9UGU0_1795_SEDCGGGPR (UniProt Q9UGU0)	-0.142	-0.0709
TNPO1_Q92973_862_DDLRDMFCK (UniProt Q92973)	-0.311	-0.192
TNS3_Q68CZ2_88_MCTICK (UniProt Q68CZ2)	-0.357	-0.873
TDRD7_Q8NHU6_1029_CNQWSEEASMVFR (UniProt Q8NHU6)	-0.175	-0.845
THEMIS2_Q5TEJ8_355_DCEGEREENPEFTSLAVGDR (UniProt Q5TEJ8)	-0.0936	0.194
TMEM173_Q86WV6_12_PHSSLHPSIPCPR (UniProt Q86WV6)	0.0393	-0.625
TBC1D15_Q8TC07_184_YVVLCESPQDKR (UniProt Q8TC07)	0.0621	-0.0543
TOPBP1_Q92547_911_VVVCVSK (UniProt Q92547)	-0.0487	-0.114
STRADA_Q7RTN6_107_INLEACSNEMVTFLQGELHVSK (UniProt Q7RTN6)	0.391	0.345
TFCP2_Q12800_72_ILPFQYVLCAATSPAVK (UniProt Q12800)	0.339	0.0755
SNX6_Q9UNH7_149_TVAMHEVFLCR (UniProt Q9UNH7)	-0.37	-1.4
THOP1_P52888_175_KLSLLCIDFNK (UniProt P52888)	-0.00153	0.0417
TAPBPL_Q9BX59_39_AVDVVLDCFLAK (UniProt Q9BX59)	0.062	-0.104
THG1L_Q9NWX6_47_DFEADDTCLAHCWVVVR (UniProt Q9NWX6)	-0.0809	0.0136
THOC5_Q13769_282_HLPPPLYVLFVQATAYGQACDK (UniProt Q13769)	0.435	1.48
TARSL2_A2RTX5_637_YHQCATIQLDFQLPIR (UniProt A2RTX5)	0.00987	0.158
THOC1_Q96FV9_396_NEGCPSFVK (UniProt Q96FV9)	-0.137	-0.0773
TMEM104_Q8NE00_455_DTQLAFGCGVSNK (UniProt Q8NE00)	-0.127	-0.346
TBC1D4_O60343_74_SQKPEAGGCGAPAAR (UniProt O60343)	-0.579	-1.59
STK11IP_Q8N1F8_707+710_TESPAVCPNCGSDHVVLLAVSR (UniProt Q8N1F8)	0.0186	0.166
STAM2_O75886_76_VPHVALQALTLLGACVANCGK (UniProt O75886)	-0.0779	0.0749

Target	probe-labelled cysteine peptide fold change (10 µM)	probe-labelled cysteine peptide fold change (50 µM)
TET2_Q6N021_784_VEECFHGENQYSK (UniProt Q6N021)	-0.295	-0.385
TEPSIN_Q96N21_273_ACGLLNCEAVLQLLTCHLR (UniProt Q96N21)	0.821	2.62
TEP1_Q99973_2105_TPVLIHSFPACHR (UniProt Q99973)	-0.0307	-0.291
TMEM209_Q96SK2_495_TFTSQHFVQTPNKPDVTNENVFCIYQSAINPPHYELIYQR (UniProt Q96SK2)	0.145	0.0358
ST13_P50502_209_LLGHWEEAAHDLALACKLDYDEDASAMLK (UniProt P50502)	-0.319	-1.1
SRPRA_P08240_253_VWELGGCANK (UniProt P08240)	-0.192	-0.783
TGM2_P21980_371_SEGTYCCGPVPVR (UniProt P21980)	0.00473	-0.293
STXBP1_P61764_110_AAHVFFTDSCPDALFNELVK (UniProt P61764)	0.24	0.527
ST14_Q9Y5Y6_268_SFDLASCDER (UniProt Q9Y5Y6)	-0.0626	-1.09
TLE1_Q04724_621_QFQGHTDGASCIDISNDGTK<|>TLE4_Q04727_624_QFQGHTDGASCIDISNDGTK (UniProt Q04727+Q04724)	-0.231	-0.0783
SOS1_Q07889_838_CIVETENLEER (UniProt Q07889)	0.113	0.392
STX12_Q86Y82_29_DFSSIIQTCSGNIQR (UniProt Q86Y82)	0.143	0.0626
SPAG7_O75391_101_SILHDVVEVAGLTSFSFGEDDDCR (UniProt O75391)	-0.0328	-0.0999
TATDN3_Q17R31_66_YNGFVLPCLGVHPVQGLPPEDQR (UniProt Q17R31)	0.0121	1.04
TMA16_Q96EY4_162_KICANDAIPK (UniProt Q96EY4)	-0.041	-0.333
TNPO1_Q92973_205_SHAVACVNQFIISR (UniProt Q92973)	0.172	0.0841
TMEM147_Q9BVK8_116_CIPLWVGAR (UniProt Q9BVK8)	-0.0315	-0.102
TBC1D13_Q9NVG8_145_ATDYPCLLILDPQNEFETLR (UniProt Q9NVG8)	-0.0238	0.373
SON_P18583-2_2133_DLMANATCFR (UniProt P18583)	5.1e-05	-0.396
TGS1_Q96RS0_357_ECPASGQSEPR (UniProt Q96RS0)	-0.00223	0.216
TARS_P26639_467_RFQQDDAHIFCAMEQIEDEIK (UniProt P26639)	0.126	0.326

Target	probe-labelled cysteine peptide fold change (10 µM)	probe-labelled cysteine peptide fold change (50 µM)
SP3_Q02447_683_KFVCPECSK (UniProt Q02447)	0.188	0.33
SPECC1_Q5M775_578_ATEASAVEQTAESCEVQEMLK (UniProt Q5M775)	-0.116	-0.22
STXBP5_Q5T5C0_933_VISLPTQNCAYK (UniProt Q5T5C0)	0.186	0.107
SYK_P43405_597_MGCPAGCPR (UniProt P43405)	0.0815	-0.138
SNX6_Q9UNH7_347+348_DVLQAETSQQLCCQK (UniProt Q9UNH7)	-0.288	-0.619
TBCB_Q99426_51_LELLVGSPASCMELELYGVDDK (UniProt Q99426)	0.0991	0.421
SNX1_Q13596_318_LQEVECEEQR (UniProt Q13596)	-0.177	-0.146
TCF20_Q9UGU0_1918_YHYPCAIDADCLLHEENFSVR (UniProt Q9UGU0)	0.317	0.504
TNFAIP3_P21580_158_SQEFVETGLCYDTR (UniProt P21580)	-0.274	0.0322
SUN2_Q9UH99_601_VILQPDVHPGNCWAFQGPQGFAVVR (UniProt Q9UH99)	0.0264	0.295
SNTB1_Q13884_515_DGEIQLDLHSCPK (UniProt Q13884)	-0.136	1
TOP1_P11387_504_AGNEKEEGETADTVGCCSLR (UniProt P11387)	-0.0614	-1.22
STK11_Q15831_210_ISDLGVAEALHPFAADDTCR (UniProt Q15831)	-0.252	-0.136
TAF6_P49848_235_EITEACVGSCEAK (UniProt P49848)	-0.193	-1.67
THOC2_Q8NI27_436_DVFNMFCYLGPHLSHDPILFAK (UniProt Q8NI27)	0.0617	0.215
SYK_P43405_89+101_THASPADLCHYHSQESDGLVCLLK (UniProt P43405)	-0.0638	-0.0651
TANC1_Q9C0D5_800_MDALSCFLIK (UniProt Q9C0D5)	-0.167	-1.29
TOR2A_Q5JU69_54_CTLGAFCECDFRPDLPGLECDLAQHLAGQHLAK (UniProt Q5JU69)	-0.184	0.309
TOP2A_P11388_170_LCNIFSTK (UniProt P11388)	-0.173	-0.0147
